TsaE inh: displaces an ADP probe from E. coli YjeE (TsaE); AID 605; P0AF67; purified YjeE enzyme, qHTS inhibition assay; Potency, µM; 71,000 compounds, 0.05% hits
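Fluorescence polarization of a BODIPY Texas Red–ADP probe (2 uM) bound to purified YjeE (10 uM) was read after 15 min room-temperature incubation with compounds. Loss of polarization marks inhibitors; ADP serves as titrated control.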
BRCT inh red: BRCT-phosphoprotein interaction inhibition (red fluorophore). 75,000 compounds, 0.03% hits. P38398. Potency, µM (doses to about 76.9 µM), without a hit: at the top dose activity change, negative = inhibition, hits mostly inhibitors. BRCT-phosphopeptide binding, red fluorescence polarization; also: % is scaled to controls: 0 for no effect and ±100 for the full control effect
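Fluorescence polarization: 100 nM His-tagged BRCA1 BRCT with 100 nM TAMRA-labelled phospho-BACH1 decapeptide, phosphate buffer pH 7.3 with 150 mM NaCl, DTT, 0.01% Tween 20; 12 min RT. Binding inhibition seen as FP decrease.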
15-hLO inh: 15-hLO (ALOX15) enzyme inhibition. 74,000 compounds, 1.4% hits. AID 887. Potency, µM (titrated, usually from 57.1 µM), for the others: at the top dose activity change, negative = inhibition, most hits filed as inhibitors. purified 15hLO-1, xylenol orange hydroperoxide absorbance. P16050; also: potency is read from the fitted curve at half-maximal effect; % is scaled to controls: 0 for no effect and ±100 for the full control effect; nearly all actives have a fitted effect of over 55% in size
Target sequence (P16050 whole entry, looked up): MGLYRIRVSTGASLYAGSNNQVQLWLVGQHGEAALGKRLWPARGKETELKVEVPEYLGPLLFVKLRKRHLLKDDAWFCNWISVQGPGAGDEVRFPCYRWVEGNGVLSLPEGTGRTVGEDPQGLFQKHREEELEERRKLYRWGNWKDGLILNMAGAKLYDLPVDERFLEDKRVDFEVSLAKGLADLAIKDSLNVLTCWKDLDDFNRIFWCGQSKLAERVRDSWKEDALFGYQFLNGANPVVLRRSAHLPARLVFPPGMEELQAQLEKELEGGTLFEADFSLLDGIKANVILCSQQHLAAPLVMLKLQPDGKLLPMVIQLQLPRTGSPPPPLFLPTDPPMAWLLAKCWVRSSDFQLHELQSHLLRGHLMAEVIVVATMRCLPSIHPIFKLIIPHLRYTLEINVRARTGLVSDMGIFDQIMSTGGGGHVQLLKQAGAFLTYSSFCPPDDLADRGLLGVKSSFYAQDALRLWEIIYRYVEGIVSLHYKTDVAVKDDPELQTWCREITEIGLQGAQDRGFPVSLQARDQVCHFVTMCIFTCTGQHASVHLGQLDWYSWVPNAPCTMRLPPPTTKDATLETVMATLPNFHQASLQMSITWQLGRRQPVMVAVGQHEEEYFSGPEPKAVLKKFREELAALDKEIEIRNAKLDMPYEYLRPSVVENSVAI
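Compounds were preincubated 15 min at room temperature with 40 nM purified human enzyme (25 mM Hepes pH 7.5, 0.01% Triton X-100); 50 uM arachidonic acid reacted 6 min. Fe-xylenol orange detection, 30 min, absorbance ratio 573/405 nm.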
Pol III holo inh: blocks replication by bacterial DNA polymerase III holoenzyme; reconstituted DNA polymerase III holoenzyme replication, biochemical; Potency, µM (doses to about 57.1 µM), without a hit: at the top dose activity change, negative = inhibition; 71,000 compounds, 0.25% hits; AID 603; also: potency is read from the fitted curve at half-maximal effect; % is scaled to controls: 0 for no effect and ±100 for the full control effect
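Reconstituted *E. coli* holoenzyme (0.35 nM Pol III, 1 nM beta, 154 nM SSB, 2 nM primase) was preincubated with compound for 15 min at RT. Synthesis on 1.4 nM ssM13Gori ran 35 min, then was stopped with PicoGreen/EDTA and read as dsDNA fluorescence.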
Hsp90 Hop PPI: changes Hsp90-Hop TPR2A binding signal, up or down | AlphaScreen TPR2A-His6 binding biotin-Hsp90 C-terminal peptide | Potency, µM (highest dose often 57 µM), for inactives: at the top dose activity change, negative = inhibition | 71,000 compounds, 0.44% hits; active = well fitted curve in either direction with a large enough effect; inconclusive = small, poorly fitted or top-dose-only effect, or another doubt; also: potency is read from the fitted curve at half-maximal effect; % is scaled to controls: 0 for no effect and ±100 for the full control effect
BRCT PPI green: blocks human BRCA1 BRCT binding to phosphopeptide, green readout. P38398. BRCA1 BRCT-phosphopeptide binding, green fluorescence polarization. Potency, µM (series often up to 76.9 µM), without a hit: at the top dose activity change, negative = inhibition, most hits filed as inhibitors. 75,000 compounds, 0.05% hits;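 also: potency is read from the fitted curve at half-maximal effect; plate controls were peptide without protein for full effect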
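Compounds were incubated for 12 min at room temperature with a complex of 100 nM fluorescein-tagged pBACH1 decapeptide and 250 nM His-tagged BRCT protein. Buffer was phosphate pH 7.3 with EDTA, DTT and Tween 20. Disruption of binding lowers the polarization signal.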
Starred values were filed as active, the others as inactive; [ ] = remark or other dose. In the library only some 1.9% were active in any assay of this set; here they are far more common. Unless noted, calls follow the shape of the dose curve; as a rule, active = well fitted curve in the direction sought with a large enough effect; inconclusive = small, poorly fitted or top-dose-only effect, or another doubt; inactive = no such curve, though single readings can be large; an effect the other way counts as inactive or inconclusive.

Results for COc1ccccc1CNc1ccc(N2CCCCC2)cc1 ?
TsaE inh: inactive; BRCT inh red: -0.1%; 15-hLO inh: 15.8µM*; Pol III holo inh: -0.5%; Hsp90 Hop PPI: inconclusive; BRCT PPI green: -0.5%

What do the screens show for `Cc1cc(N)c2cc(OCCOc3ccc4nc(C)cc(N)c4c3)ccc2n1`?
BRCT inh red: 0.8%[15.4 µM]; 15-hLO inh: 17.5%[11.4 µM]; BRCT PPI green: -1.6%[15.4 µM]

How did CC(C)(C)c1cc(C(c2cccnc2)N2CCN(CCO)CC2)cc(C(C)(C)C)c1O (configuration not stated) do in these assays?
TsaE inh: inactive; BRCT inh red: -2.4%; 15-hLO inh: inconclusive; Pol III holo inh: -2.1%; Hsp90 Hop PPI: -6.3%; BRCT PPI green: 2.5%

How did CN(C)c1ccc(C(=S)NCc2ccco2)cc1 do in these assays?
TsaE inh: inactive; BRCT inh red: 0.6%; 15-hLO inh: 25.1µM*; Pol III holo inh: -0.8%; Hsp90 Hop PPI: -10.1%; BRCT PPI green: 5.3%

How did CCCN(CCC)c1nc(NC2CCN(C(=O)OCC)CC2)nc(OC)n1 do in these assays?
TsaE inh: inactive; BRCT inh red: -1.1%; 15-hLO inh: 31.6µM*; Pol III holo inh: -3.1%; Hsp90 Hop PPI: -7.8%; BRCT PPI green: -3.0%

What do the screens show for `Clc1ccc2c(NC3CCC(N4CCCCC4)CC3)ccnc2c1` (configuration not stated)?
TsaE inh: inactive; BRCT inh red: -0.7%[15.4 µM]; 15-hLO inh: 11.5%[11.4 µM]; Pol III holo inh: -7.1%[11.4 µM]; Hsp90 Hop PPI: -7.5%[11 µM]; BRCT PPI green: -1.9%[15.4 µM]

How did Nc1ccccc1S[C@@H](C[N+](=O)[O-])c1ccc2c(c1)OCO2 do in these assays?
TsaE inh: inactive; BRCT inh red: 0.0%[15.4 µM]; 15-hLO inh: 2.51µM*; Pol III holo inh: -12.5%[11.4 µM]; Hsp90 Hop PPI: -5.6%[11 µM]; BRCT PPI green: 0.9%[15.4 µM]

Results for [Cu].[O-]/N=C1/C(=[OH+])Nc2ccccc21.[O-]Nc1c(O)[nH]c2ccccc12 ?
TsaE inh: inactive; BRCT inh red: 0.3%[15.4 µM]; 15-hLO inh: 3.3%[11.4 µM]; Pol III holo inh: -9.0%[11.4 µM]; Hsp90 Hop PPI: -2.0%[11 µM]; BRCT PPI green: -1.1%[15.4 µM]

Results for c1ccc(Cc2nn3c(COc4ccccc4)nnc3s2)cc1 ?
TsaE inh: inactive; BRCT inh red: 0.6%; 15-hLO inh: -7.7%; Pol III holo inh: -5.4%; Hsp90 Hop PPI: -2.8%; BRCT PPI green: 0.6%

How did CCCc1cc(COC)c(C#N)c(=O)[nH]1 do in these assays?
TsaE inh: inactive; BRCT inh red: -0.9%[15.4 µM]; 15-hLO inh: 9.2%[11.4 µM]; Pol III holo inh: 0.6%[11.4 µM]; Hsp90 Hop PPI: 0.1%[11 µM]; BRCT PPI green: -0.6%[15.4 µM]

What do the screens show for `C=CCn1c(SCC(=O)c2ccc(O)c(O)c2)nnc1-c1ccccc1OC`?
TsaE inh: inactive; BRCT inh red: -0.1%; 15-hLO inh: inconclusive; Pol III holo inh: -9.7%; Hsp90 Hop PPI: -8.5%; BRCT PPI green: -1.0%

Results for COc1ccc(C2Nc3ccccc3C(=O)N2Cc2ccco2)cc1COc1ccc(NC(C)=O)cc1 (configuration not stated) ?
TsaE inh: inactive; BRCT inh red: -1.3%; 15-hLO inh: 15.8µM*; Pol III holo inh: 8.9%; Hsp90 Hop PPI: inconclusive; BRCT PPI green: 6.0%

Results for CCOC(=O)c1cccc(NC(=O)CSc2nnc(CNc3ccc(C)cc3)n2CC)c1 ?
TsaE inh: inactive; BRCT inh red: -3.4%; 15-hLO inh: 12.6µM*; Pol III holo inh: -0.4%; Hsp90 Hop PPI: -9.5%; BRCT PPI green: -3.0%

What do the screens show for `CCn1c(SCC(=O)c2ccc(O)c(O)c2)nnc1-c1ccccc1OC`?
TsaE inh: inactive; BRCT inh red: 0.6%; 15-hLO inh: 15.8µM*; Pol III holo inh: inconclusive; Hsp90 Hop PPI: -6.8%; BRCT PPI green: -3.3%

What do the screens show for `O=C(O)CCc1ccc(-c2ccccc2)n1CC(=O)O`?
TsaE inh: inactive; BRCT inh red: 0.9%; 15-hLO inh: -14.1%; Pol III holo inh: -5.0%; Hsp90 Hop PPI: -4.7%; BRCT PPI green: 0.1%

What do the screens show for `CCc1cc(C=NC2CCCCC2)c(O)s1`?
TsaE inh: inactive; BRCT inh red: -0.2%; 15-hLO inh: 12.6µM*; Pol III holo inh: -3.7%; Hsp90 Hop PPI: -11.5%; BRCT PPI green: -4.4%

What do the screens show for `N=C1[C@@H](O)[C@]2(I)c3ccccc3N3C(=N)[C@H](O)[C@@H]4c5ccccc5N1[C@@H]4[C@@H]32`?
TsaE inh: inactive; BRCT inh red: -23.7%[15.4 µM]; 15-hLO inh: inconclusive; Pol III holo inh: -11.2%[11.4 µM]; Hsp90 Hop PPI: -29.1%[11 µM]; BRCT PPI green: 4.3%[15.4 µM]

Results for CN[C@@H](CC(C)C)C(=O)N[C@@H]1C(=O)N[C@H](CC(N)=O)C(=O)N[C@H]2C(=O)N[C@H]3C(=O)N[C@H](C(=O)N[C@H](C(=O)O)c4cc(O)cc(O)c4-c4cc3ccc4O)[C@H](O)c3ccc(c(Cl)c3)Oc3cc2cc(c3O[C@@H]2O[C@@H](CO)[C@@H](O)[C@@H](O)[C@H]2O[C@H]2C[C@](C)(N)[C@H](O)[C@H](C)O2)Oc2ccc(cc2Cl)[C@@H]1O ?
TsaE inh: inactive; BRCT inh red: -2.7%; 15-hLO inh: inconclusive; Pol III holo inh: -6.5%; Hsp90 Hop PPI: -11.0%; BRCT PPI green: -1.9%

How did COc1ccc(-n2nc3cc(C)c(N)c(Br)c3n2)cc1 do in these assays?
TsaE inh: inactive; BRCT inh red: -0.7%; 15-hLO inh: 15.8µM*; Pol III holo inh: -10.1%; Hsp90 Hop PPI: 0.4%; BRCT PPI green: 0.6%

Results for CC(C)(C)N1C(=O)Cc2c1nc(N)c1c(N)nc(N3CCCCC3CO)c(C#N)c21 (configuration not stated) ?
TsaE inh: inactive; BRCT inh red: -0.4%; 15-hLO inh: 20µM*; Pol III holo inh: -10.1%; Hsp90 Hop PPI: inconclusive; BRCT PPI green: 3.9%

How did CCc1ccc2[nH]c(=O)c(CN(CCCN3CCOCC3)C(=O)Nc3ccc(F)cc3)cc2c1 do in these assays?
TsaE inh: inactive; BRCT inh red: -1.8%; 15-hLO inh: 15.8µM*; Pol III holo inh: -2.9%; Hsp90 Hop PPI: inconclusive; BRCT PPI green: 9.0%

How did Cc1ccc([C@@]2(C)CC/C(=N/N=C3\CC[C@](C)(c4ccc(C)c(C)c4)c4cc(C)c(C)cc43)c3cc(C)c(C)cc32)cc1C do in these assays?
TsaE inh: inactive; BRCT inh red: -1.5%[15.4 µM]; 15-hLO inh: 11.3%[11.4 µM]; Pol III holo inh: 5.0%[11.4 µM]; Hsp90 Hop PPI: -0.7%[11 µM]; BRCT PPI green: -0.1%[15.4 µM]

Results for O=C(O)c1cn[nH]c1-n1cnnn1 ?
TsaE inh: inactive; BRCT inh red: -3.4%; 15-hLO inh: -2.2%; Pol III holo inh: -4.1%; Hsp90 Hop PPI: 25.1µM*; BRCT PPI green: -2.4%

How did C[C@@]12CCC(=O)C=C1CC[C@H]1[C@@H]2[C@@H](O)C[C@]2(C)[C@@H]1CC[C@@]2(O)C(=O)COC(=O)C1CCCC1 do in these assays?
TsaE inh: inactive; BRCT inh red: -0.7%[15.4 µM]; 15-hLO inh: 14.1%[11.4 µM]; Pol III holo inh: -11.7%[11.4 µM]; Hsp90 Hop PPI: 2.8%[11 µM]; BRCT PPI green: 0.1%[15.4 µM]

Source: PubChem BioAssay (National Center for Advancing Translational Sciences (NCATS))
